The compounds below were run on HIPK3. Settings: Compound Concentration (nM):1000.
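Note: KINOMEscan scanMAX binding as percent activity remaining versus control; lower means stronger binding.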

Row | SMILES | Percent Control
1 | COc1ccc2c(-c3ccnc(Nc4cccc(OC(F)(F)F)c4)n3)cnn2n1 [GW810372X] | 2.3%
2 | CCS(=O)(=O)c1ccc(OC)c(Nc2ncc(-c3cccc(OC)c3)o2)c1 [GW580509X] | 45%
3 | CC1=C(C(=O)Nc2ccc3[nH]ncc3c2)C(c2ccc3ccccc3c2)CC(=O)N1 (stereo not drawn) [GSK270822A] | 79%
4 | COc1cccc(-c2c[nH]c3c(N/N=C/c4ccncc4)ncnc23)c1 [GW814408X] | 27%
5 | Cl.O=C(Nc1ccc(Oc2ccc3[nH]c(NC(=O)c4ccco4)nc3c2)cc1)Nc1cc(C(F)(F)F)ccc1F [GW683134A] | 100%
6 | COC(=O)Nc1nc2ccc(Oc3ccc(NC(=O)Nc4cc(C(F)(F)F)ccc4F)cc3)cc2s1.Cl [GW693917A] | 94%
7 | COc1cc(N2CCN(C(C)C)CC2)ccc1Nc1nc(Nc2ccc(F)cc2C(=O)NC[C@@H](O)CO)c2cc[nH]c2n1 [GSK1392956A] | 44%
8 | COc1cc2ncn(-c3cc(O[C@H](C)c4ccccc4Cl)c(C(N)=O)s3)c2cc1OC [GSK237701A] | 93%
9 | Cl.c1ccc(Cc2nc3ccc(Nc4ncnc5ccccc45)cc3[nH]2)cc1 [GR269666A] | 100%
10 | COc1cc(C)c(N(C)C(=O)CN(C)C)cc1Nc1nc(Nc2cccc(F)c2C(N)=O)c2cc[nH]c2n1 [GSK2219385] | 100%
11 | NS(=O)(=O)c1ccc(N/N=C2\C(=O)Nc3ccc(C(=O)NCCc4c[nH]cn4)cc32)cc1 [GW300660X] | 12%
12 | CCS(=O)(=O)c1ccc(OC)c(Nc2ncc(-c3cccc(F)c3)o2)c1 [GW621970X] | 79%
13 | CN(C)CCNC(=O)Nc1ccc(N(C)c2ccnc(Nc3ccc(CS(C)(=O)=O)cc3)n2)cc1.Cl [GW830900A] | 81%
14 | COc1cc(/C=N/Nc2ncnc3[nH]ncc23)ccc1O [GW578748X] | 16%
15 | COc1ccc2cc(-c3c(-c4ccncc4)nc(-c4ccc(S(C)(=O)=O)cc4C)n3C)ccc2c1 [SB-633825] | 70%
16 | COc1ccc(COc2ccc(Cc3cnc(N)nc3N)cc2OC)cc1 [GW632580X] | 100%
17 | COc1cccc(-n2ncc3c(N/N=C/c4ccncc4)ncnc32)c1 [GW784752X] | 23%

Row | SMILES | Percent Control
18 | CN(C)c1cc2c(Nc3ccc4c(cnn4Cc4ccccc4)c3)ncnc2cn1 [GW282974X] | 100%
19 | Cc1cc(O)cc(C)c1/C=C/c1cncc(C(N)=O)c1 [GW435821X] | 100%
20 | NS(=O)(=O)c1ccc(N/N=C2\C(=O)Nc3ccc(-c4cnco4)cc32)cc1 [GW276655] | 20%
21 | O=C(Nc1n[nH]c2nc(-c3ccc(O)cc3)c(Br)cc12)C1CC1 [SB-725317] | 30%
22 | NS(=O)(=O)c1ccc(Nc2ncc(-c3ccccc3)o2)cc1 [GW572399X] | 75%
23 | Cl.O=C(O[C@H]1CN[C@H](C#Cc2cc3ncnc(Nc4ccc5c(cnn5Cc5ccccc5)c4)c3s2)C1)N1CCOCC1 [GSK200398A] | 92%
24 | COc1ccccc1-c1cc(/C=C2\C(=O)Nc3ncc(Br)cc32)cc(Br)c1O [GW442130X] | 100%
25 | CC1=C(C(=O)Nc2ccc3[nH]ncc3c2)C(c2ccc(Cl)c(Cl)c2)CC(=O)N1 (stereo not drawn) [GSK299115A] | 83%
26 | COc1cc2ncnc(Nc3ccc4c(cnn4Cc4ccccc4)c3)c2cc1OC.Cl [GW282449A] | 100%
27 | O=C1Nc2ccc(C(=O)c3ccco3)cc2C1=Cc1cc(Cl)c(O)c(Cl)c1 [GW406108X] | 5.4%
28 | CC(C)COC(=O)c1ccc2c(c1)/C(=C/Nc1ccc(S(N)(=O)=O)cc1)C(=O)N2 [GW416981X] | 63%
29 | Cl.O=S1CCN(Cc2ccc(-c3ccc4ncnc(Nc5ccc(OCc6ccccc6)c(F)c5)c4c3)o2)CC1 [GW576924A] | 97%
30 | CCn1c(-c2nonc2N)nc2c(C#CC(C)(C)O)nc(OCCNC)cc21.Cl [GSK949675] | 47%
31 | COc1cc(C=NNc2ncnc3c2cnn3-c2ccccc2)ccc1O [GW513184X] | 75%
32 | Cl.O=C(Nc1ccc(Oc2ccc3[nH]c(NC(=O)c4ccccc4)nc3c2)cc1)Nc1cc(C(F)(F)F)ccc1F [GW709042A] | 100%
33 | Nc1ncnc2occ(-c3ccc(NC(=O)Nc4cc(C(F)(F)F)ccc4F)cc3)c12 [GW770249X] | 29%

Source: article PMC7826789 (International Journal of Molecular Sciences, 2021)
